High-throughput results from PubChem BioAssay.
Compounds with a hit are over-represented: about 1.1% of the library has one in this group of screens.
MOR-DOR inv ag: mu-delta opioid heterodimer inverse agonism | inhibition, % at 9.3 µM | cell-based MOR-DOR heterodimer luminescence | P35372+P41143 | hit rate 0.21% among 340,000; in the data active means inhibition above about 22%, passing the limit was not always enough;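 further: 0% = cells with DMSO and 100% = wells without cells with DMSO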
HTR5A inv ag: inverse agonist of human HTR5A in OPRM1-OPRD1 counter-screen; HTR5A cell line, luminescence, inverse agonism; inhibition, % at 9.3 µM; hit rate 0.083% among 340,000; AID 504634; in the data active means inhibition mostly above about 23%, no sharp cut-off; inactive means mostly below about 18%;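 further: 0% = cells with DMSO and 100% = no-cell wells with DMSO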
Target sequence (P47898 whole entry, looked up): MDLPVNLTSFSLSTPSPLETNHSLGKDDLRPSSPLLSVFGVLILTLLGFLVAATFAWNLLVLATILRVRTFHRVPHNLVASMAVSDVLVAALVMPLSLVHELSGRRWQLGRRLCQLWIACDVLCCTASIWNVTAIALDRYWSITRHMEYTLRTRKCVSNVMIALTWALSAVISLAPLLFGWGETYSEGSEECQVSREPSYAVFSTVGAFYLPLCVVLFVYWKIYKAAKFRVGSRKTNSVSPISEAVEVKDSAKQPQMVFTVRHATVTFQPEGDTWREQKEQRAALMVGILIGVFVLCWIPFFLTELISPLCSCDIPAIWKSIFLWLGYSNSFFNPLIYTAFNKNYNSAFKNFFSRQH
MOR-DOR ag: agonists of human mu-delta opioid receptor heterodimerization | P35372+P41143 | cells, OPRM1-OPRD1 heterodimerization, luminescence | activation, % at 9.3 µM | hit rate 0.3% among 340,000 | AID 504326; in the data active means activation above about 18%;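 further: 0% = vehicle-treated cells and 100% = reference agonist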
HTR5A ag: HTR5A agonism, opioid heterodimer counter-screen | P47898 | HTR5A agonist assay, luminescence, cell-based | activation, % at 9.3 µM | hit rate 0.61% among 340,000 | AID 504692; in the data active means activation mostly above about 9.5%, no sharp cut-off; inactive means mostly below about 7.6%;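 further: 0% = cells with vehicle only and 100% = reference agonist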
* marks the source's active call; other numbers are inactive results; i = inactive.

SMILES | MOR-DOR inv ag | HTR5A inv ag | MOR-DOR ag | HTR5A ag
C/C(=N\NC(=S)NCc1ccccc1)c1ccc(Br)cc1 | -22 | -2 | 5 | 1
CCN(CC)c1nc2ccccc2n2cnnc12 | -2 | 15 | 0 | 13*
CC[C@@H](C(=O)[C@@H](C)[C@@H](O)[C@H](C)CCc1ccc(C)c(O)c1C(=O)O)[C@H]1O[C@](CC)([C@H]2CC[C@](O)(CC)[C@H](C)O2)C[C@@H]1C | i | -143 | 102* | 40*
O=S(=O)(Nc1ccc(-c2ccc3nncn3n2)cc1)c1ccc(Cl)s1 | -7 | -5 | 1 | 10*
COc1ccc(C(=O)/C(=C\c2ccco2)N2C=CC=CC2=C(C#N)C#N)cc1 | 33* | 7 | -5 | -3
Cc1cccc2c1NC(=O)C2(c1ccc(O)cc1)c1ccc(O)cc1 | i | -107 | 124* | 44*
O=C(CCN=C1NS(=O)(=O)c2ccccc21)OCC(=O)c1ccccc1Cl | 20 | 0 | -4 | 0
CCn1nc(C(=O)N2CCc3ccccc32)c2ccccc2c1=O | 0 | -3 | 0 | 5
CC(C)C(NC(=O)c1ccccc1F)C(=O)NCc1ccccc1 (stereo not given) | 14 | 16 | -3 | -6
O=C(OCC(=O)N1CCCCC1)c1c[nH]c2ccccc12 | 16 | 2 | -4 | -1
CNC1=C(N(C(C)=O)c2ccc(Br)cc2)C(=O)c2ccccc2C1=O | -30 | 9 | 6 | 2
N/C(=N\OC(=O)/C=C/c1ccc(Br)cc1)c1ccccn1 | -13 | -3 | 2 | 10*
CCCSc1cc(NCCOC(=O)CCC)c([N+](=O)[O-])c2nonc12 | 9 | -25 | -2 | 1
CCn1ncc(S(=O)(=O)Nc2cccnc2)c1C | 6 | -22 | -1 | 9
CC1CCCN(S(=O)(=O)c2ccc(NC(=O)C3CC(=O)N(c4ccccc4)C3)cc2)C1 (stereo not given) | 2 | -8 | 0 | 3
Cc1cc(C)c(CN2CCN(C(=O)Cn3cnc(C(=O)Nc4ccc(C)c(C)c4)n3)CC2)c(C)c1 | -5 | -31 | 1 | 8.5*
COc1ccc(S(=O)(=O)N2CCN(C(=O)/C=C/c3ccco3)CC2)cc1 | 21 | 17 | -4 | -7
CC(=O)Nc1sc2c(c1C(c1cccs1)N1CCOCC1)CCCC2 (stereo not given) | 3 | -5 | -1 | 13*
CSCCC(NC(=O)c1ccc(Cl)cc1Cl)C(=O)NCC(c1cccs1)N(C)C (stereo not given) | -8 | 18 | 2 | -5
O=C(Cc1ccccc1F)Nc1ccc(S(=O)(=O)N2CCCC2)cc1 | 9 | -4 | -2 | 2
Cc1ccc(NC(=O)CSCC(=O)NCCc2ccccc2)c(C)c1 | 9 | 10 | -2 | 1
N#CC1c2ccccc2C=CN1C(=O)N(c1ccccc1)c1ccccc1 (stereo not given) | -21 | 7 | 4 | -2
Cc1ccc(C(=O)N/N=C/c2cc(Br)ccc2O)cn1 | -5 | -38 | 1 | 10*
Cc1cc(C(=O)CCl)c(C)n1CCc1ccc(Cl)cc1 | -94 | -6 | 19* | 17*
O=C(CCn1cnc(-c2ccccc2)c1-c1ccccc1)N/N=C/c1ccccc1O | -11 | 4 | 2 | -2
SMILES | MOR-DOR inv ag | HTR5A inv ag | MOR-DOR ag | HTR5A ag
O=C(COC(=O)C1CC1)NCc1ccccc1 | 15 | 1 | -3 | 1
Cc1nn(-c2ccccc2)c(C)c1NC(=O)COc1ccc2ccccc2c1 | -8 | -14 | 1 | 10*
Cc1ccc(OCC(O)Cn2c(=N)n(Cc3ccccc3)c3ccccc32)cc1 (stereo not given) | -13 | 4 | 3 | 12*
N=c1n(Cc2ccccc2)c2ccccc2n1CC(O)COc1ccc(Cl)cc1Cl (stereo not given) | -173 | -80 | 31* | 31*
COc1ccccc1CC(O)CC1c2c(cc3c(c2OC)OCO3)CCN1C (stereo not given) | -6 | 10 | 1 | -3
O=C(O)C1OCC2(CO1)COC(C(=O)O)OC2 (stereo not given) | 8 | -10 | -2 | 3
COc1ccc(Oc2nccc(-c3ccccc3)c2C#N)cc1 | 0 | -15 | 0 | 11*
C[C@H](NC(N)=O)C(=O)Nc1ccc2c(c1)OCO2 | 11 | -3 | -2 | 1
CCc1ccccc1S(=O)(=O)Cc1ccc(C(=O)NC(C)C)o1 | 14 | -35 | -3 | 13*
COc1cc(C(=O)ON=C2C3CC4CC(C3)CC2C4)cc(OC)c1OC | -48 | -42 | 10 | 12*
COC(=O)[C@@H]1Cc2c([nH]c3ccccc23)C(C)(C)N1C(=O)CCl | -172 | -147 | 37* | 41*
O=C(N/N=C/c1cccc2ccccc12)c1ccc(CN2CCOCC2)cc1 | 7 | -42 | -2 | 12*
c1ccc(N2CCN(c3ncnc4c3oc3ccccc34)CC2)cc1 | -20 | -32 | 4 | 14*
COc1ccccc1NC(=S)NC(=O)c1ccc(Cn2cc(Br)cn2)cc1 | -77 | -4 | 11 | 13*
CS(=O)(=O)c1ccc(NS(=O)(=O)c2ccc(Cl)c(C(=O)NCc3ccco3)c2)cc1 | 7 | -5 | -2 | 4
N#CC(C#N)=C1C=CC=CN1/C(=C\c1ccco1)C(=O)c1ccccc1 | 36* | -8 | -7 | -4
